Source: the supplement of paper PMC11732987, “Enantioselective OTUD7B fragment discovery through chemoproteomics screening and high-throughput optimisation” (Communications Chemistry, 2025)

Key:
Experiment in all cases: log2 ratio of Biotin-Ahx-Ub-VS probe labelling (fragment/DMSO); higher = less target engagement (more negative = stronger competition), active = hit call of the paper (q ≤ 0.05, log2 ratio ≤ -1)
Details in all cases: compound concentration: 200 uM; treatment time: 3 h
ALG13 = target: T1, ALG13 (UniProt Q9NP73)
T1 sequence (whole entry): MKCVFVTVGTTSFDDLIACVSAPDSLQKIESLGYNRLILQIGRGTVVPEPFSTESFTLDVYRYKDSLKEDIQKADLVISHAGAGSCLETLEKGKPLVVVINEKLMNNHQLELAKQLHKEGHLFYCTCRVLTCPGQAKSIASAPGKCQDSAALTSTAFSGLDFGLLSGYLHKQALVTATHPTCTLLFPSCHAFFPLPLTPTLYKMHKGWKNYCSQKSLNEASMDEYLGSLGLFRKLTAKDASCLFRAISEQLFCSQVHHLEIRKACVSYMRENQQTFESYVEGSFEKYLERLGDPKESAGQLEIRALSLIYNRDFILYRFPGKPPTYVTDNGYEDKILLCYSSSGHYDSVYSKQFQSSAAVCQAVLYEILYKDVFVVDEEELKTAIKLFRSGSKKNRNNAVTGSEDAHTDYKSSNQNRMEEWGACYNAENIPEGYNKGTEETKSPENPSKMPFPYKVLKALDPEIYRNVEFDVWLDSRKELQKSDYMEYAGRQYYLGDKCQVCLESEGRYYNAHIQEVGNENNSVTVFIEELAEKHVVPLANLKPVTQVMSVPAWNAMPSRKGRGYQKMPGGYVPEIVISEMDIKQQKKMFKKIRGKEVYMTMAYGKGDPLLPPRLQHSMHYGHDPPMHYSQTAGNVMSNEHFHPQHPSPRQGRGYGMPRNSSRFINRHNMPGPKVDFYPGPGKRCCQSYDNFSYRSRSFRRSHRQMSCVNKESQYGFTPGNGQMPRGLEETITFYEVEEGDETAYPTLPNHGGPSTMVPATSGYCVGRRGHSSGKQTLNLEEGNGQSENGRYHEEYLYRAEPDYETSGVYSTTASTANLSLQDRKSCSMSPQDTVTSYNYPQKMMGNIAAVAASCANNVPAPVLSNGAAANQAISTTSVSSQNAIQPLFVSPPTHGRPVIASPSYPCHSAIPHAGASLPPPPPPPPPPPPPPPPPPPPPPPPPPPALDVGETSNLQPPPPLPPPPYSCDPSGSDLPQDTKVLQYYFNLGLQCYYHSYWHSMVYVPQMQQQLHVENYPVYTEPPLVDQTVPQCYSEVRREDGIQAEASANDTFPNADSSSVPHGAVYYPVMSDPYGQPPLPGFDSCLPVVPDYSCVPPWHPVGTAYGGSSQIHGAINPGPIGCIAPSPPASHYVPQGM
Outline: (§1)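 Global-median-normalised Spectronaut label-free quantities were compared by unpaired t-test, and values are average log2 ratios of fragment over vehicle. Only proteins with ≥2 unique peptides were used. HEK293T lysate (495 µg per sample) was treated in triplicate with fragment at 200 µM or vehicle for 3 h and then with Biotin-Ahx-Ub-VS at 0.5 µM final for 1 h. Labelled DUBs were then NeutrAvidin-enriched, digested with LysC and trypsin, and run by diaPASEF LC-MS/MS.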

ATXN3 = ATXN3 (UniProt P54252)
Outline: as §1

BAP1 = target: T2, BAP1 (UniProt Q92560)
T2 sequence (whole entry): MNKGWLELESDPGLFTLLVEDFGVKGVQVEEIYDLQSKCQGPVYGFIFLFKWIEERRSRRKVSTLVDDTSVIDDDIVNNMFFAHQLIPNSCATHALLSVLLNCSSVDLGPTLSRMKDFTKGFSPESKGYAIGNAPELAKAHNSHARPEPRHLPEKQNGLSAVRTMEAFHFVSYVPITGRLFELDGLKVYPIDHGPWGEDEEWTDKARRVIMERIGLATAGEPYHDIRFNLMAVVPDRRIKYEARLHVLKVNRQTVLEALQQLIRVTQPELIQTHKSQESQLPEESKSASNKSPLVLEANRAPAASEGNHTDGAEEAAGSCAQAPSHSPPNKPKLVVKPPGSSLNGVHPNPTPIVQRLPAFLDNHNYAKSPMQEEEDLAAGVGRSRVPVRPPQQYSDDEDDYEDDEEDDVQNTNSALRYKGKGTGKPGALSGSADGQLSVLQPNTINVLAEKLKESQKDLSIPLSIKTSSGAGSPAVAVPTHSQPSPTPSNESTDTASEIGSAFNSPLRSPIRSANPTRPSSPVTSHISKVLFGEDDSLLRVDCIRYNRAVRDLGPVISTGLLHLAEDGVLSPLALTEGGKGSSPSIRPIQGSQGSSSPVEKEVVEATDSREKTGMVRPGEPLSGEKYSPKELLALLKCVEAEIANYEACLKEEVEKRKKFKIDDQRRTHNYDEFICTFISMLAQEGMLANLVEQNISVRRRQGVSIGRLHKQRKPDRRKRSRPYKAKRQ
Outline: as §1

EIF3F = EIF3F (UniProt O00303)
Outline: as §1

EIF3H = EIF3H (UniProt O15372)
Outline: as §1

FAM105A = target: T3, FAM105A (UniProt Q9NUU6)
T3 sequence (whole entry): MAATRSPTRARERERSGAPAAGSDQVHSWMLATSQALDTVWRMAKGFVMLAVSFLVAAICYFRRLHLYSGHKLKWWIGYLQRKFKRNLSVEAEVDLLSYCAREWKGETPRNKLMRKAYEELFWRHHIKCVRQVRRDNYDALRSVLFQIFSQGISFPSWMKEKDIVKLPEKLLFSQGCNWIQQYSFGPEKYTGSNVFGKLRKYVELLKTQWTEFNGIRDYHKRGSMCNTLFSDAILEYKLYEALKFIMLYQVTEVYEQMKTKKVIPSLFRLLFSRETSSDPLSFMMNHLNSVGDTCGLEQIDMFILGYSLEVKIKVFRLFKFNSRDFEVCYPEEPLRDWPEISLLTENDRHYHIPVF
Outline: as §1

OTUB1 = OTUB1 (UniProt Q96FW1)
Outline: as §1

OTUD4 = target: T4, OTUD4 (UniProt Q01804)
T4 sequence (whole entry): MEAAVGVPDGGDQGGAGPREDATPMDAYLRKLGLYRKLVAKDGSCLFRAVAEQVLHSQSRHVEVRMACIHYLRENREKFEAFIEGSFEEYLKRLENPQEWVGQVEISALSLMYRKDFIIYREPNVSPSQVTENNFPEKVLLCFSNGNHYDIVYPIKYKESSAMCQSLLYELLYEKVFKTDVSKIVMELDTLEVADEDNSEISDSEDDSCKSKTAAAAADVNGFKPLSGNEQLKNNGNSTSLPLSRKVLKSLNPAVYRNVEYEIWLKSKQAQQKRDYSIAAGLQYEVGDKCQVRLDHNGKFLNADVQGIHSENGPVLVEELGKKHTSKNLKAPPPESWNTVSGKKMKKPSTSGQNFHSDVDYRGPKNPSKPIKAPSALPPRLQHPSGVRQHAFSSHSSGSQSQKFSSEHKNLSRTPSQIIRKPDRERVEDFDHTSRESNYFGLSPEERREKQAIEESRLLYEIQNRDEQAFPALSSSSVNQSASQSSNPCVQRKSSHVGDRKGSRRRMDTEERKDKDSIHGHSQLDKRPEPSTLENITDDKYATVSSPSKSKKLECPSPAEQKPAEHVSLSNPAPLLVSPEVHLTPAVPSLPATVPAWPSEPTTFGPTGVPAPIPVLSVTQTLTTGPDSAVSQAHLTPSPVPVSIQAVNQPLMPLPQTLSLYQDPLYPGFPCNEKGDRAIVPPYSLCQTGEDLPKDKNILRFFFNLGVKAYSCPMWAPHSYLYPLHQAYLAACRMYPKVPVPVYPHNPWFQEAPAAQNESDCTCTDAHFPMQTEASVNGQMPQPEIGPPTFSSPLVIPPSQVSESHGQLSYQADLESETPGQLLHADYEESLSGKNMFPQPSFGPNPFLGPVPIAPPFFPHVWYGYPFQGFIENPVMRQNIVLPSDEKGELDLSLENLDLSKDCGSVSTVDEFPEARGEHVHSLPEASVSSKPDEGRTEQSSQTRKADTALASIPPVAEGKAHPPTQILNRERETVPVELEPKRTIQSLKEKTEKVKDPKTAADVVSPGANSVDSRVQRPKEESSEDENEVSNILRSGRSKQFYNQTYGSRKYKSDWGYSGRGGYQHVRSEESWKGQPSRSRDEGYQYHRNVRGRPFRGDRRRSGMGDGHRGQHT
Outline: as §1

OTUD5 = target: T5, OTUD5 (UniProt Q96G74)
T5 sequence (whole entry): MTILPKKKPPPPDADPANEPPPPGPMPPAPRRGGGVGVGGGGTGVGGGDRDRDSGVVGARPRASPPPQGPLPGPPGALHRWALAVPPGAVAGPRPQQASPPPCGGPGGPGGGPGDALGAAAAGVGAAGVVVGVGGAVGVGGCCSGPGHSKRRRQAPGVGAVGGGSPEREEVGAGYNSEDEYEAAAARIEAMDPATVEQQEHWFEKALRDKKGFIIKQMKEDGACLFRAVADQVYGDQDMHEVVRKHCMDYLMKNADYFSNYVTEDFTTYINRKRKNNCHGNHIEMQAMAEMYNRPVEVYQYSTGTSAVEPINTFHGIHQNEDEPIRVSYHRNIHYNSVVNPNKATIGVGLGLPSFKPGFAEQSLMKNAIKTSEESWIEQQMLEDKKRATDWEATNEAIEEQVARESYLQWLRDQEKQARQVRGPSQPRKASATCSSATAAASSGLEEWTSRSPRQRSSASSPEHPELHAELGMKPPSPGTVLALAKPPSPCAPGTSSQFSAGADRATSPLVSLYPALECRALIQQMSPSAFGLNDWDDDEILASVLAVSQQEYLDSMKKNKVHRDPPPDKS
Outline: as §1

Measured: log2 ratio of Biotin-Ahx-Ub-VS probe labelling

EIF3F, sequence (O00303 whole entry): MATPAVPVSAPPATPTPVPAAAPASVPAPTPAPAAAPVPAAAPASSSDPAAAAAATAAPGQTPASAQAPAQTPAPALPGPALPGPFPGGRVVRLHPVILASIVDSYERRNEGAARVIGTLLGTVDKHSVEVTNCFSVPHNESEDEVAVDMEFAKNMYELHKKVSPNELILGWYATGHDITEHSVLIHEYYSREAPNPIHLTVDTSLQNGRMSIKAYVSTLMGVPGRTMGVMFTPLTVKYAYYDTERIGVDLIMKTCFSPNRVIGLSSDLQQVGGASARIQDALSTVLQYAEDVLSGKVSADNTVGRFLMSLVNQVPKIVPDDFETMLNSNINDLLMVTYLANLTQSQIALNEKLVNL
OTUB1, sequence (Q96FW1 whole entry): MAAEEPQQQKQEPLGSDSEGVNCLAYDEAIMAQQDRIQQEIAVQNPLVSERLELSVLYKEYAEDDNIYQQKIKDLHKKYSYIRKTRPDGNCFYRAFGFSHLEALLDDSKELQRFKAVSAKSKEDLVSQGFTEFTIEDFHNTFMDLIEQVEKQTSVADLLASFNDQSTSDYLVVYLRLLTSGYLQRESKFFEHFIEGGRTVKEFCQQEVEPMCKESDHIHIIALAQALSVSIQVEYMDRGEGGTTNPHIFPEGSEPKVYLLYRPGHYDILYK
ATXN3, sequence (P54252 whole entry): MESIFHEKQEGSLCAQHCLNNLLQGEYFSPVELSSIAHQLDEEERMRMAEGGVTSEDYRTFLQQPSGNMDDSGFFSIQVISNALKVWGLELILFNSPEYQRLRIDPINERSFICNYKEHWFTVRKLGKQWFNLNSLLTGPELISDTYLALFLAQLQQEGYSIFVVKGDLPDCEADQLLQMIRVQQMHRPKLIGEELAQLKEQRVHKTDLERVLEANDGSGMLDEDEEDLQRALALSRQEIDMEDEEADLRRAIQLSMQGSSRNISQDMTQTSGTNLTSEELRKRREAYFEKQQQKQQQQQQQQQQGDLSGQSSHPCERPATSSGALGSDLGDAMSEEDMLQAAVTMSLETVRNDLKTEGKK
EIF3H, sequence (O15372 whole entry): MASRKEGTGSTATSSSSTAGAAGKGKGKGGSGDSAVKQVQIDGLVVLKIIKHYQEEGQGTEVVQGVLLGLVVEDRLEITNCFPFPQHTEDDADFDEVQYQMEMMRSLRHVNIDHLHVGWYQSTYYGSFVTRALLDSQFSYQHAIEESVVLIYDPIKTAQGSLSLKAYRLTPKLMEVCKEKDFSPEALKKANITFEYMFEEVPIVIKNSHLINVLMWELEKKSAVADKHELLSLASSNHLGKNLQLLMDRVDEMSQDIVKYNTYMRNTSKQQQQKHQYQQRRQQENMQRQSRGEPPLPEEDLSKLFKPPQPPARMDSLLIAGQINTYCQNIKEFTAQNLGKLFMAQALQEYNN

Cc1nc(CN2CCN(C(=O)CCl)CC2)cs1
inactive: ALG13 0.271 | ATXN3 -0.309 | BAP1 -0.469 | EIF3F -0.26 | EIF3H 0.0747 | FAM105A 0.151 | OTUB1 0.0298 | OTUD4 -0.0355 | OTUD5 -0.265
